# Reference: PubChem BioAssay (Tox21)
# Several values for one entry are separate records, joined by “and”; a condition that tells them apart may be missing. Equal entries are not always repeated. Records with an inconclusive call do not appear. The source holds several records for some structures; these can differ, active in one and inactive in another. Activity calls are given as the source filed them. Unless noted, the call rests on the fitted dose curve; in most records, active means well fitted curve in the direction sought with a large enough effect in the repeat runs; inconclusive means weak or mixed curves; inactive means no such curve, though single readings can be large; an effect the other way counts as inactive or inconclusive.
# Legend:
# [1] = qHTS assay to identify small molecule antagonists of the glucocorticoid receptor (GR) signaling pathway - cell viability counter screen (AID 720693); further: nearly all actives have a fitted effect of over 55% in size; further: potency means the concentration at half of the fitted maximal effect
# [2] = qHTS assay for identifying genotoxic compounds that show differential cytotoxicity against isogenic chicken DT40 cell lines with known DNA damage response pathways - wild type cell line (AID 743012); further: nearly all actives have a fitted effect of over 60% in size; further: potency means the concentration at half of the fitted maximal effect
# Outline: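 Wild-type DT40 cells (300/well) exposed to compounds for 40 hours at 37 C/5% CO2. Viability read by CellTiter-Glo luminescence after 30 min at room temperature.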
# [3] = qHTS assay for identifying genotoxic compounds that show differential cytotoxicity against isogenic chicken DT40 cell lines with known DNA damage response pathways - Rev3 mutant cell line (AID 743014); further: nearly all actives have a fitted effect of over 55% in size; further: potency means the concentration at half of the fitted maximal effect
# [4] = qHTS assay for identifying genotoxic compounds that show differential cytotoxicity against isogenic chicken DT40 cell lines with known DNA damage response pathways - Rad54/Ku70 mutant cell line (AID 743015); further: nearly all actives have a fitted effect of over 60% in size; further: potency means the concentration at half of the fitted maximal effect
# [5] = qHTS assay to identify small molecule antagonists of the androgen receptor (AR) signaling pathway - cell viability counter screen (AID 743033; further: nearly all actives have a fitted effect of over 45% in size; further: potency means the concentration at half of the fitted maximal effect)
# [6] = qHTS assay to identify small molecule antagonists of the androgen receptor (AR) signaling pathway using the MDA cell line - cell viability counter screen (AID 743041; further: nearly all actives have a fitted effect of over 45% in size; further: potency means the concentration at half of the fitted maximal effect)
# Outline: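 MDA-kb2 AR-luc human breast carcinoma cells (MMTV-luciferase, AR/GR responsive) were treated with compounds plus R1881 agonist for 16 h at 37 °C. Viability was read as CellTiter-Fluor fluorescence in the same wells as the reporter assay.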
# [7] = qHTS assay to identify small molecule antagonists of the thyroid receptor (TR) signaling pathway - cell viability counter screen (AID 743064); further: nearly all actives have a fitted effect of over 50% in size; further: potency means the concentration at half of the fitted maximal effect; on activity change, negative = cytotoxic: on the % scale 0 is the no-effect control and ±100 the full control effect
# Outline: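 Fluorescence from CellTiter-Fluor, added after 23.5 h exposure at 37 °C, reported viability of GH3.TRE-Luc cells co-treated with compound and 1 nM T3. Measured in the same wells as the luciferase TR readout.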
# [8] = qHTS assay to identify small molecule antagonists of the thyroid receptor (TR) signaling pathway (AID 743065); further: nearly all actives have a fitted effect of over 55% in size; further: potency means the concentration at half of the fitted maximal effect; on activity, negative = inhibition: on the % scale 0 is the no-effect control and ±100 the full control effect
# Outline: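 GH3.TRE-Luc rat pituitary cells carrying two TR response elements driving luciferase were plated for 4 h, given compound plus 1 nM T3 (final), and incubated 23.5 h at 37 C. ONE-Glo luminescence measured reporter inhibition; CellTiter-Fluor fluorescence tracked cytotoxicity.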
# [9] = system: thyroid hormone receptor (rat, GH3 cells); test: qHTS assay to identify small molecule agonists of the thyroid receptor (TR) signaling pathway (AID 743066; calls by dose curve; further: on the % scale 0 is the no-effect control and ±100 the full control effect)
# [10] = molecular target: Estrogen receptor (Homo sapiens) (UniProt P03372); test: qHTS assay to identify small molecule antagonists of the estrogen receptor alpha (ER-alpha) signaling pathway (AID 743069; active means well fitted curve in the direction sought with a large enough effect in the signal ratio in the repeat runs, not every such curve was filed as active; the % refers to the signal ratio; further: on the % scale 0 is the no-effect control and ±100 the full control effect)
# Outline: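 HEK293 cells stably carrying an ER-alpha-UAS-bla beta-lactamase reporter were pre-cultured overnight in 2% charcoal-stripped FBS medium. Test compounds in DMSO were added together with 17beta-estradiol for 18 hr at 37C. Read-out was fluorescence after 2 hr with LiveBLAzer B/G FRET substrate at room temperature.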
# [11] = qHTS assay to identify small molecule antagonists of the estrogen receptor alpha (ER-alpha) signaling pathway - cell viability counter screen (AID 743074; calls by dose curve; further: nearly all actives have a fitted effect of over 45% in size; further: potency means the concentration at half of the fitted maximal effect)
# [12] = molecular target: Estrogen receptor (Homo sapiens) (UniProt P03372); test: qHTS assay to identify small molecule agonists of the estrogen receptor alpha (ER-alpha) signaling pathway using the BG1 cell line (AID 743079); conditions: BG1Luc4E2 cells, ERE-luciferase agonist, 22 h; activation: at 70.3 µM (top of the series); further: on the % scale 0 is the no-effect control and ±100 the full control effect; nearly all actives have a fitted effect of over 20% in size
# [13] = qHTS assay to identify small molecule antagonists of the estrogen receptor alpha (ER-alpha) signaling pathway using the BG1 cell line (AID 743080; calls by dose curve;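 further: BG1 cells stimulated with 17beta-estradiol alongside compound; on the % scale 0 is the no-effect control and ±100 the full control effect; nearly all actives have a fitted effect of over 25% in size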)
# Outline: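 Luminescence from a 4×ERE-luciferase reporter in BG1-Luc-4E2 cells served as read-out. Cells, pre-cultured 5 days in stripped-serum phenol-red-free medium, were exposed to compound with 17beta-estradiol co-stimulation for 21.5 h at 37 C.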
# [14] = qHTS assay to identify small molecule antagonists of the estrogen receptor alpha (ER-alpha) signaling pathway using the BG1 cell line - cell viability counter screen (AID 743081);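 further: compound given together with 17beta-estradiol as the ER stimulus; nearly all actives have a fitted effect of over 45% in size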; further: potency means the concentration at half of the fitted maximal effect
# [15] = molecular target: Aromatase (Homo sapiens) (UniProt P11511); test: qHTS assay to identify aromatase inhibitors (AID 743083); further: nearly all actives have a fitted effect of over 55% in size; further: potency means the concentration at half of the fitted maximal effect
# [16] = molecular target: Androgen receptor (Homo sapiens) (UniProt P10275); test: qHTS assay to identify small molecule agonists of the androgen receptor (AR) signaling pathway using the MDA cell line (AID 743040; further: on the % scale 0 is the no-effect control and ±100 the full control effect; nearly all actives have a fitted effect of over 20% in size)
# Outline: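 MDA-kb2 breast carcinoma cells stably carrying an MMTV-driven luciferase reporter (AR- and GR-responsive) were seeded and held 5 h at 37C, 0% CO2, then exposed to compounds in DMSO for 16 h. Luminescence was read 30 min after ONE-Glo addition.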
# [17] = molecular target: Androgen receptor (Homo sapiens) (UniProt P10275); test: qHTS assay to identify small molecule antagonists of the androgen receptor (AR) signaling pathway using the MDA cell line (AID 743042; further: nearly all actives have a fitted effect of over 55% in size; further: potency means the concentration at half of the fitted maximal effect)
# Outline: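 MDA-kb2 cells (human breast carcinoma, stably carrying an MMTV-luciferase reporter responsive to AR and GR) were plated at 3,000 cells/well and preincubated 5 hr at 37C, then given compound plus R1881 agonist for 16 h. ONE-Glo luminescence was read.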
# [18] = molecular target: Estrogen receptor (Homo sapiens) (UniProt P03372); test: qHTS assay to identify small molecule agonists of the estrogen receptor alpha (ER-alpha) signaling pathway (AID 743075; calls by dose curve; further: potency means the concentration at half of the fitted maximal effect)
# [19] = molecular target: Androgen receptor (Homo sapiens) (UniProt P10275); test: qHTS assay to identify small molecule antagonists of the androgen receptor (AR) signaling pathway (AID 743035; active means well fitted inhibition curve with a large enough effect in the signal ratio in the repeat runs, not every such curve was filed as active; the % refers to the signal ratio; further: potency means the concentration at half of the fitted maximal effect)
# Outline: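 HEK293 cells stably carrying UAS-beta-lactamase reporter, 2,000/well, given compounds plus R1881 agonist and incubated 16 h at 37C. LiveBLAzer B/G FRET substrate then added for 2 h at room temperature before fluorescence reading.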
# Chain of Estrogen receptor (Homo sapiens) (P03372 whole entry, looked up): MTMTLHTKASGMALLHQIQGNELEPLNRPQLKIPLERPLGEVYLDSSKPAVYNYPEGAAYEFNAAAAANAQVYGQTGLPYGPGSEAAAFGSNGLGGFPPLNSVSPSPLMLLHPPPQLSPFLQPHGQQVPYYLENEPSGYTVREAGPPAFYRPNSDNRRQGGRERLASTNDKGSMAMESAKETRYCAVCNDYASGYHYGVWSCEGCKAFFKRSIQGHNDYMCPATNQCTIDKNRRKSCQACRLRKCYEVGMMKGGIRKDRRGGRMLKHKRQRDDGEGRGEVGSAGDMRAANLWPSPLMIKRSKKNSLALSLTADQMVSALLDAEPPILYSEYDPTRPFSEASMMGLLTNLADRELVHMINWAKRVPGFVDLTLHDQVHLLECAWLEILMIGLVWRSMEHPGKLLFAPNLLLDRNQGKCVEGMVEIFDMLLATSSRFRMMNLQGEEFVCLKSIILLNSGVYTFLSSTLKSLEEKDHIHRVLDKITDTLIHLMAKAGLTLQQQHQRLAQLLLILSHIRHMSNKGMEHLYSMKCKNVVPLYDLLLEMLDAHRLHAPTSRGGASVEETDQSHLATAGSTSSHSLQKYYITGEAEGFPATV
# Chain of Androgen receptor (Homo sapiens) (P10275 whole entry, looked up): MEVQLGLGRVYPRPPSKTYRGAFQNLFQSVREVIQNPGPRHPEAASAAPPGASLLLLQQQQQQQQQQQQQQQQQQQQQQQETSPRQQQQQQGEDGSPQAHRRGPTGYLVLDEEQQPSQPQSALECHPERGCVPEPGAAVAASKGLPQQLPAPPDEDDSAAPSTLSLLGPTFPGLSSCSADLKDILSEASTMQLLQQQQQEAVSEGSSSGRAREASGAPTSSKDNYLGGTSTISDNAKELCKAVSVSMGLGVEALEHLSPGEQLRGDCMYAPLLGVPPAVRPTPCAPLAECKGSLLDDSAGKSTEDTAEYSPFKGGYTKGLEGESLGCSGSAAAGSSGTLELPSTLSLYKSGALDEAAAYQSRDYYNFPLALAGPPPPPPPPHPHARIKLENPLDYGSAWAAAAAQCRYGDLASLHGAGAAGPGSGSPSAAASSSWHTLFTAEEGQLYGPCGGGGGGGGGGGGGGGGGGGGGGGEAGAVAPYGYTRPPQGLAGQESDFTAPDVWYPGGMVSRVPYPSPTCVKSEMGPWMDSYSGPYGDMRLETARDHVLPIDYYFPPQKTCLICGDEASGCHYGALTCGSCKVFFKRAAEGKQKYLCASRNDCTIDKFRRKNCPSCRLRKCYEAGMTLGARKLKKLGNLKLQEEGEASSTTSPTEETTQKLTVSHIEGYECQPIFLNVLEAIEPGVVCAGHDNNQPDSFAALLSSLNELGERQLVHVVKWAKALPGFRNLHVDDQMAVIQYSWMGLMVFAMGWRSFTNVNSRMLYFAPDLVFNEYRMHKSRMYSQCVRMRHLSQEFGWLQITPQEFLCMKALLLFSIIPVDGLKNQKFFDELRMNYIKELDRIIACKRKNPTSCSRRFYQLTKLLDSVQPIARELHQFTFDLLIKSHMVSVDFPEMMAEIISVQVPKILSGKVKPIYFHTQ
# Chain of Aromatase (Homo sapiens) (P11511 whole entry, looked up): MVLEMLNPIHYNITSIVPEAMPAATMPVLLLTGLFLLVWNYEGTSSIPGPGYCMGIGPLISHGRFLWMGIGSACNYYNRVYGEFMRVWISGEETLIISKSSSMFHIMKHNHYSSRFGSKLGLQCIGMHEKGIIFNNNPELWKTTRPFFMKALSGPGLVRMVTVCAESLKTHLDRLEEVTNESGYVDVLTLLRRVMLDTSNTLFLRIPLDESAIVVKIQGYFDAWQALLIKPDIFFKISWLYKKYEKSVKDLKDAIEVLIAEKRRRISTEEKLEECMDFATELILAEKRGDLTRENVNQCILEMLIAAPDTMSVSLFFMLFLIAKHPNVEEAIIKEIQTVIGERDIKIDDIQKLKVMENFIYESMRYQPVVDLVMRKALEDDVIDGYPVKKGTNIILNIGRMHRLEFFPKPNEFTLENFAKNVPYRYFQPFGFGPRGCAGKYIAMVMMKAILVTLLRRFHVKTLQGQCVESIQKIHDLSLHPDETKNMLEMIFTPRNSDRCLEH
smiles,measurement,setting,value
N#CSCc1ccccc1,Potency,[1],inactive
same,Potency,[2],inactive
same,Potency,[3],inactive
same,Potency,[4],inactive
same,Potency,[5],inactive
same,Potency,[6],inactive
same,Potency,[7],inactive
same,Potency,[8],inactive
same,Potency,[9],inactive
same,Potency,[10],inactive
same,Potency,[11],inactive
same,Potency,[12],inactive
same,Potency,[13],inactive
same,Potency,[14],inactive
same,Potency,[15],inactive
CN(C)C(=S)SSC(=S)N(C)C,Potency,[1],inactive
same,Potency,[2],47.3 nM (active) and 240 nM (active) and 24.3 nM (active)
same,Potency,[3],106 nM (active) and 107 nM (active) and 19.3 nM (active)
same,Potency,[4],106 nM (active) and 135 nM (active) and 19.3 nM (active)
same,Potency,[5],535 nM (active) and 85.9 nM (active) and 34.7 nM (active)
same,outcome,[16],inactive
same,Potency,[6],393 nM (active) and 269 nM (active) and 154 nM (active)
same,Potency,[17],inactive and 170 nM (active) and 61.1 nM (active)
same,Potency,[7],133 nM (active) and 9.55 µM (active) and 21.7 nM (active)
same,Potency,[9],inactive
same,Potency,[10],inactive
same,Potency,[11],inactive
same,Potency,[18],inactive
same,Potency,[14],inactive
same,Potency,[15],188 nM (active) and 47.9 nM (active) and 15.4 nM (active)
CCC[CH2][Sn]([CH2]CCC)([CH2]CCC)[O][Sn]([CH2]CCC)([CH2]CCC)[CH2]CCC,Potency,[1],1350 nM (active)
same,Potency,[2],336 nM (active)
same,Potency,[3],300 nM (active)
same,Potency,[4],267 nM (active)
same,Potency,[5],603 nM (active)
same,Potency,[19],427 nM (active)
same,Potency,[6],1.5 µM (active)
same,Potency,[17],844 nM (active)
same,"activity change, negative = cytotoxic",[7],15.8% [at 8.44 µM] (inactive)
same,"activity, negative = inhibition",[8],7.29% [at 8.44 µM] (inactive)
same,Potency,[11],852 nM (active)
same,Potency,[15],2.67 µM (active)
[Cl][Hg][c]1ccccc1,Potency,[1],309 nM (active)
same,Potency,[2],122 nM (active)
same,Potency,[3],172 nM (active)
same,Potency,[4],86.3 nM (active)
same,Potency,[5],1380 nM (active)
same,Potency,[6],3.44 µM (active)
same,Potency,[17],969 nM (active)
same,Potency,[7],243 nM (active)
same,Potency,[8],86.3 nM (active)
same,Potency,[11],12300 nM (active)
same,Potency,[18],4360 nM [fluorescent] (active)
same,Potency,[14],30600 nM (active)
same,Potency,[15],1.37 µM (active)
